{"source": "PubChem BioAssay (NCI)", "note": "This is part of a sample that, as a whole, favours compounds with a hit. Of some 79,000 tested, about 15% had one in any assay. Unmarked numbers belong to inactive results. Activity calls are given as the source filed them. Rule as the data show it: active = growth inhibition above about 70%; inactive = the rest.", "data": [{"assay": "NCI Yeast Anticancer Drug Screen. Data for the rad50 strain (AID 155);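 also: 0% = growth of vehicle-only cultures of the same strain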", "conditions": "S. cerevisiae rad50 strain growth inhibition; at 50.0 µM; active compounds read high", "outline": "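A DNA repair-deficient yeast mutant serves as the test organism; compound-induced growth inhibition is calculated against vehicle-treated cells.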", "values": [{"compound": "CCSCC1(c2ccc(OC)cc2)NC(=O)NC1=O", "note": "(stereo not given)", "growth inhibition": "-20.5%"}, {"compound": "CCN(CC)CC(C)(C)C(O)c1ccc(OC)c2ccccc12", "note": "(stereo not given)", "growth inhibition": "-6.15%"}, {"compound": "CCC(CC)=C(c1ccc(C)cc1)c1ccc(C)cc1", "growth inhibition": "-25.2%"}, {"compound": "Oc1cc(CN2COc3ccccc32)c(O)cc1CNC1CCCCC1", "growth inhibition": "-6.65%"}, {"compound": "OCCN(/N=C\\c1ccc2ccccc2c1)C1=NCCN1", "growth inhibition": "15.3%"}, {"compound": "C=CCOCCC(OCC=C)OCC=C", "growth inhibition": "1.25%"}, {"compound": "COC(=O)C(=O)C(C(=O)C(=O)Nc1ccc(C)cc1C)c1nc2ccc(Cl)cc2[nH]c1=O", "note": "(stereo not given)", "growth inhibition": "4.35%"}, {"compound": "Cc1[nH]c(=O)[nH]c(=O)c1NC=O", "growth inhibition": "-3.6%"}, {"compound": "c1ccc(C[n+]2cccc3ccccc32)cc1", "growth inhibition": "1.75%"}, {"compound": "COC(=O)c1ccc(N(C)CC/C(CNc2nc(N)[nH]c(=O)c2[N+](=O)[O-])=N\\NC(N)=O)cc1", "growth inhibition": "9.35%"}, {"compound": "CCSC(C(O)C(O)C(O)C(O)CO)n1cnc2c(SC)ncnc21", "note": "(stereo not given)", "growth inhibition": "20.1%"}, {"compound": "CN(c1nc(=[N+](C)C)ss1)C1CCCCC1", "growth inhibition": "9.4%"}, {"compound": "CC1=CC(=O)Nc2ccccc2S1", "growth inhibition": "43.2%"}, {"compound": "O=C(CC(=O)c1ccc(Cl)s1)C(=O)NC1C2CC3CC(C2)CC1C3", "note": "(stereo not given)", "growth inhibition": "-15%"}, {"compound": "CCCCCCOC(=O)NC1c2ccccc2Oc2ccccc21", "growth inhibition": "-0.35%"}, {"compound": "CC[O-].CC[O-].O=C1c2ccccc2C(=O)c2c(O)ccc([O-])c21.O=C1c2ccccc2C(=O)c2c(O)ccc([O-])c21.[Ti+4]", "growth inhibition": "-20.6%"}, {"compound": "O=C(Nc1cc(Cl)c(I)cc1Cl)C(F)(F)F", "growth inhibition": "55.4%"}, {"compound": "C[N+]1(C)C2Cc3ccccc3C1Cc1ccccc12", "growth inhibition": "-1.7%"}, {"compound": "Cc1ccnc(SCC(=O)O)n1", "growth inhibition": "-4.35%"}, {"compound": "CO/[N+]([O-])=C\\C(=O)N/C=C/C(=O)O", "growth inhibition": "19.1%"}, {"compound": "CC(C)(CCCCC(C)(C)C1NC(=O)N1)C1NC(=O)N1", "growth inhibition": "-42.6%"}, {"compound": "CCCC(O)c1ccccc1C", "note": "(stereo not given)", "growth inhibition": "17.6%"}, {"compound": "CC(NC(=O)C(N)CC(=O)O)NC(=O)C1CCC1", "note": "(stereo not given)", "growth inhibition": "-39.9%"}, {"compound": "Nc1nc(=O)[nH]c2n[nH]nc12", "growth inhibition": "-18.2%"}, {"compound": "CC/C(=C/CO)c1ccccc1", "growth inhibition": "46.5%"}, {"compound": "CN(C)c1ccc(/C=C2\\CCc3ccccc3C2=O)cc1Br", "growth inhibition": "5.6%"}, {"compound": "CCc1ccc(NS(=O)(=O)c2ccc3ccccc3c2)cc1", "growth inhibition": "96% (active)"}, {"compound": "NS(=O)(=O)c1ccc(NC2=CC(=O)C(=O)c3ccccc32)cc1", "growth inhibition": "-6.4%"}, {"compound": "Cc1ccc(C(=O)C[N+]2(C)CCOCC2)cc1", "growth inhibition": "15.8%"}, {"compound": "COc1cc(/C=N/N=C(\\N)NO)cc(OC)c1OC", "growth inhibition": "-6.5%"}, {"compound": "COc1ccc(Nc2cc(N)nc(N)n2)c(=S)[nH]1", "growth inhibition": "0.05%"}, {"compound": "Cc1cccc(NC(=O)/C=C/c2ccccc2)n1", "growth inhibition": "6.15%"}, {"compound": "N#CCOc1ccc(/C=C/C(=O)c2ccc(Cl)cc2)cc1", "growth inhibition": "-39.5%"}, {"compound": "COc1cc(/C=C\\C(=O)c2cccc([N+](=O)[O-])c2)cc(OC)c1OC", "growth inhibition": "20.4%"}, {"compound": "Cc1cccc(CC(CC(=O)O)C(=O)O)c1", "note": "(stereo not given)", "growth inhibition": "4.85%"}, {"compound": "CCOC(=O)c1c(NN)n[nH]c1C", "growth inhibition": "8.95%"}, {"compound": "CCCCOC(=O)c1cc2ccccc2oc1=O", "growth inhibition": "34.5%"}, {"compound": "C=C(C)CCCC(C)C(O)C=O", "note": "(stereo not given)", "growth inhibition": "-8.85%"}, {"compound": "COC1OC2COC(c3ccccc3)OC2C2C1N2C(=S)SC", "note": "(stereo not given)", "growth inhibition": "-4.05%"}, {"compound": "Cc1ccc(N=Nc2ccc(C)cc2NC(=S)Nc2ccccc2)cc1", "growth inhibition": "-11.2%"}]}]}
